Measurements as given in PubChem BioAssay (NCATS).
“And” between values parts separate entries of the source, which are not always exact repeats. Identical values can stand only once. Results filed as inconclusive are left out. The source made the active and inactive calls. Calls come from the whole dose curve; as a rule, active = well fitted curve in the direction sought with a large enough effect; inconclusive = small, poorly fitted or top-dose-only effect, or another doubt; inactive = no such curve, though single readings can be large; an effect the other way counts as inactive or inconclusive.

Columns and labels:
[1] = BET inhibitor-based combinations targeting novel dependencies in MECOM-rearranged (r) AML: SET-2 cell line (AID 2202231); settings: SET-2 AML cells viability, CellTiter-Glo luminescence, 48 h; viability: active compounds read low, concentration not given here; note: nearly all actives have a fitted effect of over 35% in size;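 for viability: plate controls were DMSO treated cells for no effect and wells without cells for full effect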
How it was run: (§1)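 500 cells/well; 11-pt dose curve; 48 h, standard incubator; CellTiter-Glo luminescence after 15 min RT; DMSO/empty-well normalization; AUC plus Z-AUC (mean-centered within each line).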

[2] = BET inhibitor-based combinations targeting novel dependencies in MECOM-rearranged (r) AML: OCI-AML3 cell line (AID 2202232); settings: CellTiter-Glo luminescence, 48 h; Potency: OCI-AML3 viability; series mostly up to 46 µM; note: nearly all actives have a fitted effect of over 35% in size;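 for viability (% of control): plate controls were DMSO vehicle wells for no effect and wells without cells for full effect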
How it was run: as §1

[3] = BET inhibitor-based combinations targeting novel dependencies in MECOM-rearranged (r) AML: MV-4-11 cell line (AID 2202233); settings: MV-4-11 AML viability, CellTiter-Glo luminescence, 48 h; series mostly up to 46 µM; note: nearly all actives have a fitted effect of over 45% in size;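 for viability, % of control: plate controls were DMSO for no effect and blank wells for full effect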
How it was run: (§2)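 Cells were plated at 500 per well and exposed to each drug across an 11-point dose range for 48 hr at standard incubator conditions. Viability was read by CellTiter-Glo luminescence, and activity was expressed as AUC and per-cell-line Z-transformed AUC.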

[4] = BET inhibitor-based combinations targeting novel dependencies in MECOM-rearranged (r) AML: HNT-34 cell line (AID 2202234); settings: HNT-34 AML viability, CellTiter-Glo luminescence, 48 h; series mostly up to 46 µM; note: nearly all actives have a fitted effect of over 35% in size;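 for viability (% of control): plate controls were vehicle wells for no effect and cell-free wells for full effect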
How it was run: as §2

[5] = BET inhibitor-based combinations targeting novel dependencies in MECOM-rearranged (r) AML: UCSD-AML1 cell line (AID 2202235); settings: UCSD-AML1 AML cells viability, CellTiter-Glo, 48 h; series mostly up to 46 µM; note: nearly all actives have a fitted effect of over 40% in size;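 for viability (% of control): plate controls were DMSO vehicle wells for no effect and blank wells for full effect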
How it was run: as §2

[6] = BET inhibitor-based combinations targeting novel dependencies in MECOM-rearranged (r) AML: AML-191 cell line (AID 2202236; note: nearly all actives have a fitted effect of over 35% in size;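 for viability (% of control): plate controls were vehicle wells for no effect and wells without cells for full effect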); settings: AML-191 viability, CellTiter-Glo luminescence, 48 h; series mostly up to 46 µM
How it was run: as §1

[7] = BET inhibitor-based combinations targeting novel dependencies in MECOM-rearranged (r) AML: AML-194 cell line (AID 2202237; note: nearly all actives have a fitted effect of over 40% in size;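 for viability (% of control): plate controls were vehicle wells for no effect and wells without cells for full effect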); settings: AML-194 (MECOM-r AML) viability, CellTiter-Glo, 48 h; series mostly up to 46 µM
How it was run: as §1
Potency is the fitted concentration of half-maximal effect.

O=C(CCc1ccc(O)cc1)c1c(O)cc(O)cc1O[C@@H]1O[C@H](CO)[C@@H](O)[C@H](O)[C@H]1O
inactive: viability [1] 76.1% | Potency [2] | Potency [3] | Potency [4] | Potency [5] | Potency [6] | Potency [7]

Cc1c(CN2CCC(Nc3ncnc4sc(CC(F)(F)F)cc34)CC2)ccc2c1cc(C#N)n2Cc1cn[nH]c1
active: Potency [1] 3.32 µM | Potency [2] 13.2 µM | Potency [3] 3.32 µM | Potency [4] 16.6 µM | Potency [5] 16.6 µM | Potency [6] 18.6 µM | Potency [7] 20.9 µM

CCCc1cc(C(=O)N[C@H](Cc2ccc(-c3cccc(OC(F)(F)F)c3)nc2)C(=O)N[C@@H]2CCNC2)sc1C
active: Potency [1] 20.9 µM | Potency [2] 20.9 µM | Potency [3] 9.34 µM | Potency [4] 11.8 µM | Potency [5] 10.5 µM | Potency [6] 16.6 µM | Potency [7] 14.8 µM

CN(CCOc1ccc(C[C@H](Nc2ccccc2C(=O)c2ccccc2)C(=O)O)cc1)c1ccccn1
inactive: viability [1] 94.3% and 95.3% | Potency [2] | Potency [3] | Potency [4] | Potency [5] | Potency [6] | Potency [7]

C[C@@H]1C(=O)OC2[C@H](O)[C@]34[C@H]5C[C@@H](C(C)(C)C)[C@]36[C@@H](OC(=O)[C@@H]6O)O[C@@]4(C(=O)O5)[C@]21O (stereo not given in full)
inactive: viability [1] 115% | Potency [2] | Potency [3] | Potency [4] | Potency [5] | Potency [6] | Potency [7]

COc1cc([C@@H]2c3cc4c(cc3[C@@H](O[C@@H]3O[C@@H]5CO[C@@H](c6cccs6)O[C@H]5[C@H](O)[C@H]3O)[C@H]3COC(=O)[C@H]23)OCO4)cc(OC)c1O
active: Potency [1] 1.18 µM | Potency [2] 0.263 µM | Potency [3] 0.0468 µM | Potency [4] 0.235 µM | Potency [5] 0.132 µM | Potency [6] 0.332 µM | Potency [7] 0.372 µM

C[C@@H](Oc1cc(C(=O)Nc2ccc(C(=O)N3CCN(C)CC3)cc2)nnc1N)c1c(Cl)ccc(F)c1Cl
active: Potency [1] 18.6 µM | Potency [2] 5.9 µM | Potency [3] 1.66 µM | Potency [4] 1.18 µM | Potency [5] 1.18 µM | Potency [6] 0.934 µM | Potency [7] 0.934 µM

Nc1cc(C(F)(F)F)c(-c2nc(N3CCOCC3)nc(N3CCOCC3)n2)cn1
active: Potency [1] 9.34 µM | Potency [2] 3.72 µM | Potency [3] 3.72 µM | Potency [4] 2.63 µM | Potency [5] 0.934 µM | Potency [6] 2.63 µM | Potency [7] 2.35 µM

Cc1ccc(F)c(NC(=O)Nc2ccc(-c3cccc4[nH]nc(N)c34)cc2)c1
active: Potency [1] 14.8 µM | Potency [2] 18.6 µM | Potency [3] 0.0074 µM | Potency [4] 26.3 µM | Potency [5] 16.6 µM | Potency [6] 16.6 µM | Potency [7] 16.6 µM

COc1cc(OC)c(/C=C/S(=O)(=O)Cc2ccc(OC)c(OP(=O)(O)O)c2)c(OC)c1
active: Potency [1] 0.132 µM | Potency [2] 0.118 µM | Potency [3] 0.132 µM | Potency [4] 0.105 µM | Potency [5] 0.118 µM | Potency [6] 0.118 µM | Potency [7] 0.118 µM

Cn1cc(C[C@@H](N)C(=O)O)c2ccccc21
inactive: viability [1] 113% | viability (% of control) [2] 111% [at 8.46 µM] | viability, % of control [3] 103% [at 8.46 µM] | viability (% of control) [4] 100% [at 8.46 µM] | viability (% of control) [5] 112% [at 8.46 µM] | viability (% of control) [6] 110% [at 8.46 µM] | viability (% of control) [7] 109% [at 8.46 µM]

Nc1nc(Nc2ccc3c(c2)CC[C@@H](N2CCCC2)CC3)nn1-c1cc2c(nn1)-c1ccccc1CCC2
active: Potency [1] 23.5 µM | Potency [2] 18.6 µM | Potency [3] 2.63 µM | Potency [4] 7.42 µM | Potency [5] 18.6 µM | Potency [6] 18.6 µM | Potency [7] 20.9 µM

O=C(O)CCNc1cc(N2CCc3ccccc3CC2)nc(-c2cccnc2)n1
active: Potency [2] 9.34 µM
inactive: viability [1] 116% | Potency [3] | Potency [4] | Potency [5] | Potency [6] | Potency [7]

C=C1CCC2[C@](C)(CO)C(O)CC[C@]2(C)C1C/C=C1/C(=O)OCC1O (stereo not given in full)
active: Potency [1] 14.8 µM | Potency [2] 7.42 µM | Potency [3] 3.32 µM | Potency [4] 5.9 µM | Potency [5] 11.8 µM | Potency [6] 7.42 µM | Potency [7] 9.34 µM

Cc1cnc(NC(=O)c2cc(Oc3cnc(C(=O)N(C)C)nc3)c3cc(C)oc3c2)cn1
inactive: viability [1] 126% | Potency [2] | Potency [3] | Potency [4] | Potency [5] | Potency [6] | Potency [7]
